# Hit rate of the full screen: of about 5,500 compounds, about 2,000 (36%) were called active. Another 18% or so got no clear call; they are omitted. This is one part of the list. Unmarked numbers belong to inactive results. Cut-off read from the data, not from the text of the source: active = normalized growth mostly below about 0.91 (no sharp cut-off); inconclusive = no clear call, values can overlap the other calls; inactive = mostly above about 0.92. Where a SMILES comes first, the peptide text is derived from it.
# Assay: chemical genetic growth profiling, strain panel (AID 1159580);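 note: tested at 20 µM; growth read once vehicle control cultures reached saturation at 30 °C; 1 = growth at the plate median or of vehicle wells; lower values mean less growth of the strain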
# Details: S. cerevisiae deletion strains, growth OD
# [1] = locus YAL013W, strain DEP1, hits give low values
# [2] = locus YBR229C, strain ROT2, hits give low values
# [3] = locus YDL101C, strain DUN1, hits give low values
# [4] = locus YEL061C, strain CIN8, hits give low values
# [5] = locus YGR078C, strain PAC10, hits give low values
# [6] = locus YHR030C, strain SLT2, hits give low values
# [7] = locus YJL095W, strain BCK1, hits give low values
# [8] = locus YJR043C, strain POL32, hits give low values
# [9] = locus YKL190W, strain CNB1, hits give low values
# [10] = locus YLR039C, strain RIC1, hits give low values
# [11] = locus YLR262C, strain YPT6, hits give low values
# [12] = locus YMR263W, strain SAP30, hits give low values
# [13] = locus YNL153C, strain GIM3, hits give low values
# [14] = locus YOL006C, strain TOP1, hits give low values
smiles,measurement,setting,value
Nc1nc2[nH]c(=O)c(=O)[nH]c2c(=O)[nH]1,normalized growth,[1],1.01
same,normalized growth,"locus YBR021W, strain FUR4, hits give low values",0.971
same,normalized growth,[2],0.998
same,normalized growth,"locus YCL029C, strain bik1, hits give low values",1.03
same,normalized growth,"locus YDL035C, strain GPR1, hits give low values",1.01
same,normalized growth,"locus YDL074C, strain BRE1, hits give low values",1.01
same,normalized growth,[3],1
same,normalized growth,"locus YDL134C, strain PPH21, hits give low values",1.02
same,normalized growth,"locus YDL185W, strain tfp1, hits give low values",1.01
same,normalized growth,"locus YDL192W, strain arf1, hits give low values",0.995
same,normalized growth,"locus YDR101C, strain arx1, hits give low values",0.987
same,normalized growth,"locus YDR162C, strain NBP2, hits give low values",1.05
same,normalized growth,"locus YDR318W, strain mcm21, hits give low values",1.01
same,normalized growth,"locus YDR388W, hits give low values",1.01
same,normalized growth,"locus YDR502C, strain sam2, hits give low values",1.01
same,normalized growth,[4],1.01
same,normalized growth,"locus YER110C, hits give low values",1.01
same,normalized growth,"locus YER155C, strain BEM2, hits give low values",1.01
same,normalized growth,"locus YER167W, strain BCK2, hits give low values",1.01
same,normalized growth,"locus YGL078C, strain dbp3, hits give low values",1.01
same,normalized growth,"locus YGL086W, strain mad1, hits give low values",0.978
same,normalized growth,"locus YGL248W, strain PDE1, hits give low values",1.01
same,normalized growth,[5],1.01
same,normalized growth,"locus YGR135W, strain pre9, hits give low values",1.03
same,normalized growth,"locus YGR252W, strain gcn5, hits give low values",1.01
same,normalized growth,[6],1.01
same,normalized growth,"locus YHR079C, strain IRE1 (second series), hits give low values",1
same,normalized growth,"locus YHR094C, strain hxt1, hits give low values",1.01
same,normalized growth,"locus YHR129C, strain ARP1, hits give low values",1.01
same,normalized growth,"locus YHR200W, strain rpn10, hits give low values",0.992
same,normalized growth,"locus YIL066C, strain RNR3, hits give low values",1.02
same,normalized growth,"locus YIL073C, strain SPO22, hits give low values",1.04
same,normalized growth,"locus YIL125W, strain kgd1, hits give low values",1.01
same,normalized growth,"locus YIR030C, strain dcg1, hits give low values",1.01
same,normalized growth,[7],1.02
same,normalized growth,"locus YJL134W, strain LCB3, hits give low values",1.02
same,normalized growth,"locus YJL168C, strain set2, hits give low values",1
same,normalized growth,"locus YJL187C, strain SWE1 (second series), hits give low values",1.01
same,normalized growth,[8],0.996
same,normalized growth,"locus YKL009W, strain mrt4, hits give low values",0.998
same,normalized growth,"locus YKL068W, hits give low values",1.01
same,normalized growth,"locus YKL085W, strain MDH1 (second series), hits give low values",1.02
same,normalized growth,"locus YKL085W, strain MDH1, hits give low values",1.02
same,normalized growth,[9],1.01
same,normalized growth,"locus YKR001C, strain vps1, hits give low values",1
same,normalized growth,[10],1.03
same,normalized growth,"locus YLR058C, strain SHM2, hits give low values",1.01
same,normalized growth,"locus YLR102C, strain apc9, hits give low values",1.01
same,normalized growth,[11],1.08
same,normalized growth,"locus YLR268W, strain sec22, hits give low values",1.02
same,normalized growth,"locus YLR330W, strain CHS5, hits give low values",1.01
same,normalized growth,"locus YLR342W, strain FKS1 (second series), hits give low values",0.973
same,normalized growth,"locus YLR371W, strain rom2, hits give low values",1.02
same,normalized growth,"locus YLR418C, strain cdc73, hits give low values",0.971
same,normalized growth,"locus YML016C, strain PPZ1, hits give low values",0.996
same,normalized growth,"locus YML032C, strain rad52, hits give low values",1.02
same,normalized growth,"locus YML124C, strain tub3, hits give low values",1.01
same,normalized growth,"locus YMR078C, strain ctf18, hits give low values",1
same,normalized growth,"locus YMR223W, strain ubp8, hits give low values",1.01
same,normalized growth,[12],1.01
same,normalized growth,"locus YMR307W, strain GAS1, hits give low values",1.02
same,normalized growth,"locus YNL067W, strain RPL9B, hits give low values",1.02
same,normalized growth,"locus YNL128W, strain TEP1, hits give low values",1.05
same,normalized growth,[13],1.01
same,normalized growth,"locus YNL233W, strain BNI4, hits give low values",1.03
same,normalized growth,"locus YNL250W, strain rad50, hits give low values",1.02
same,normalized growth,"locus YNL271C, strain bni1, hits give low values",1.01
same,normalized growth,"locus YNL298W, strain CLA4, hits give low values",1
same,normalized growth,"locus YNL307C, strain MCK1, hits give low values",1
same,normalized growth,"locus YNR052C, strain pop2, hits give low values",1.02
same,normalized growth,[14],1.01
same,normalized growth,"locus YOL012C, strain htz1",1.04
same,normalized growth,"locus YOL147C, strain pex11, hits give low values",1
same,normalized growth,"locus YOR061W, strain CKA2, hits give low values",1
same,normalized growth,"locus YOR069W, strain VPS5, hits give low values",1.01
same,normalized growth,"locus YOR136W, strain idh2, hits give low values",1.01
same,normalized growth,"locus YOR144C, strain elg1, hits give low values",1
same,normalized growth,"locus YOR184W, strain ser1, hits give low values",0.996
same,normalized growth,"locus YOR316C, strain cot1, hits give low values",1.01
same,normalized growth,"locus YPR119W, strain clb2, hits give low values",1.02
same,normalized growth,"locus YPR141C, strain kar3, hits give low values",1.01
same,normalized growth,"locus YPR163C, strain tif3, hits give low values",1.02
same,normalized growth,"locus YPR167C, strain met16, hits give low values",1.04
same,normalized growth,"strain wtn01, hits give low values",1
CC(C)C[C@H](N)C(=O)N[C@@H](C)C(=O)O (H-Leu-Ala-OH),normalized growth,[6],1.01
same,normalized growth,"locus YHR079C, strain IRE1, hits give low values",1.01
same,normalized growth,[7],1.02
same,normalized growth,"locus YJR066W, strain TOR1, hits give low values",0.975
same,normalized growth,"locus YLR113W, strain HOG1, hits give low values",1.02
same,normalized growth,"locus YNL183C, strain NPR1, hits give low values",0.954
same,normalized growth,"locus YOR231W, strain MKK1, hits give low values",1.03
same,normalized growth,"locus YPL256C, strain CLN2, hits give low values",1.02
COc1ccc(OC)c(C(=O)c2cc(OC)c(OC)c(OC)c2)c1,normalized growth,[1],0.999
same,normalized growth,[2],1.02
same,normalized growth,[3],1
same,normalized growth,"locus YDR150W, strain NUM1, hits give low values",1.01
same,normalized growth,[4],1.05
same,normalized growth,[5],1
same,normalized growth,[6],0.93
same,normalized growth,"locus YHR087W, strain rtc3, hits give low values",1.06
same,normalized growth,"locus YJL187C, strain SWE1, hits give low values",1.01
same,normalized growth,[8],1.02
same,normalized growth,"locus YJR075W, strain HOC1, hits give low values",1.03
same,normalized growth,[9],1.03
same,normalized growth,[10],0.753 (active)
same,normalized growth,"locus YLR058C, strain SHM2 (second series), hits give low values",1.01
same,normalized growth,"locus YLR085C, strain ARP6, hits give low values",0.999
same,normalized growth,[11],0.69 (active)
same,normalized growth,"locus YML094W, strain GIM5, hits give low values",0.982
same,normalized growth,"locus YMR219W, strain ESC1, hits give low values",1.01
same,normalized growth,[12],1.01
same,normalized growth,[13],1.01
same,normalized growth,"locus YNL298W, strain CLA4 (second series), hits give low values",1.01
same,normalized growth,"locus YNL322C, strain KRE1, hits give low values",0.995
same,normalized growth,"locus YNR030W, strain Alg12, hits give low values",1.01
same,normalized growth,[14],0.973
same,normalized growth,"locus YPL055C, strain LGE1, hits give low values",1.01
same,normalized growth,"locus YPL241C, strain CIN2, hits give low values",0.986
same,normalized growth,"locus YPR135W, strain CTF4, hits give low values",1.06
